Where “and” joins values, the source holds several entries; their conditions need not be identical. Identical values can stand only once. Inconclusive results are not listed. Values without a mark were called inactive. Calls of active or inactive are those of the source. Calls come from the whole dose curve; as a rule, active = well fitted inhibition curve with a large enough effect; inconclusive = small, poorly fitted or top-dose-only effect; inactive = flat fitted curve, though single readings scatter.
Assays:
Assay in all cases: Cytotoxic Profiling of Annotated Libraries Using Quantitative High-Throughput Screening (AID 1296008); note: nearly all actives have a fitted effect of over 60% in size
Conditions in all cases: Five cell lines viability, CellTiter-Glo ATP luminescence, 48-72 h; max response: active compounds read low
CRL-7250 = normal cell line; test system: CRL-7250
Summary of the method: (§1)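 Cells exposed to compounds for 48 or 72 hr at 37 degrees Celsius. Viability read as ATP-coupled luminescence with CellTiter-Glo after 10 min at room temperature.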

HaCat = test system: HaCat
Summary of the method: as §1

KB-3-1 = test system: KB-3-1
Summary of the method: as §1

NIH3T3 = test system: NIH3T3
Summary of the method: as §1
% is set by controls: 0 for no effect and ±100 for the full control effect; potency is the fitted concentration of half-maximal effect.

## C=C1CCC2[C@](C)(CCC[C@@]2(C)C=O)[C@H]1CC/C(C)=C/CO (some centres not stated)
CRL-7250
  max response: 2.68%
HaCat
  max response: 2.96%
KB-3-1
  outcome: inactive
NIH3T3
  max response: 1.76%

## CCOC(=O)N1c2ccc(C(F)(F)F)cc2C(N(Cc2cc(C(F)(F)F)cc(C(F)(F)F)c2)C(=O)OC)CC1CC (configuration not stated)
CRL-7250
  max response: -2.53%
HaCat
  max response: -2.39%
KB-3-1
  max response: -0.758%
NIH3T3
  max response: 3.11%

## CC(C)CCNc1ncccc1C(=O)N1CCN(Cc2ccccc2)CC1
CRL-7250
  max response: -4.32%
HaCat
  max response: 1.63%
KB-3-1
  max response: 4.22%
NIH3T3
  max response: 2.66%

## O=C(NCCCNC(=O)c1ccc[nH]c1=O)c1cc(-c2ccccc2)on1
CRL-7250
  max response: -21.2%
HaCat
  max response: -1.65%
KB-3-1
  max response: -25.1%
NIH3T3
  max response: 2.72%

## CNCc1cc(-c2ccccc2F)n(S(=O)(=O)c2cccnc2)c1
CRL-7250
  max response: -3.13%
HaCat
  max response: -5.62%
KB-3-1
  max response: -0.384%
NIH3T3
  max response: 0.556%

## C=CC(C)(C)c1[nH]c2ccccc2c1C[C@@H]1NC(=O)[C@H](C)NC1=O
CRL-7250
  max response: -22.2%
HaCat
  max response: 1.83%
KB-3-1
  max response: 3.23%
NIH3T3
  outcome: inactive

## Clc1ncoc1-c1c[nH]c2ccccc12
CRL-7250
  outcome: inactive
HaCat
  max response: -17.9%
KB-3-1
  max response: 7.62%
NIH3T3
  max response: -6.46%

## C=C(C)C(=O)O[C@H]1[C@H]2C(=C)C(=O)O[C@@H]2/C=C(\CO)CC/C=C(/C=O)[C@@H]1O
CRL-7250
  max response: -17.3%
HaCat
  max response: -13.6%
KB-3-1
  outcome: inactive
NIH3T3
  max response: -6.9%

## Cn1nc(C(C)(C)C)cc1C(=O)N[C@@H](Cc1cccc(Cl)c1)C(=O)NCC#N
CRL-7250
  outcome: inactive
HaCat
  max response: -0.262%
KB-3-1
  max response: 0.545%
NIH3T3
  outcome: inactive

## Cc1c(C2=CCN(C(=O)N(C)C(C)C)CC2)nnn1-c1cccnc1F
CRL-7250
  max response: -2.94%
HaCat
  max response: 3%
KB-3-1
  max response: 7.23%
NIH3T3
  max response: -3.1%

## CCC[C@@]1(CCc2ccccc2)CC(O)=C([C@H](CC)c2cccc(NS(=O)(=O)c3ccc(C(F)(F)F)cn3)c2)C(=O)O1
CRL-7250
  outcome: inactive
HaCat
  max response: 2.03%
KB-3-1
  max response: -13.2% and -6.18%
NIH3T3
  outcome: inactive

## N#Cc1cc(C2=Nc3ccc(Br)cc3NC(=O)C2)ccn1
CRL-7250
  max response: -3.76%
HaCat
  max response: 4.97%
KB-3-1
  max response: 4.39%
NIH3T3
  outcome: inactive

## CC1(C)CCC(C)(C)c2cc(C#Cc3ccc(C(=O)O)cc3)ccc21
CRL-7250
  max response: -18.1%
HaCat
  max response: -1.18%
KB-3-1
  max response: -2.7%
NIH3T3
  outcome: inactive

## CC(C)C[C@H](CO)Nc1nc(S[C@@H](C)c2ccccc2)nc2nc(N)sc12
CRL-7250
  max response: 1.1%
HaCat
  max response: -4.79%
KB-3-1
  outcome: inactive
NIH3T3
  max response: 2.79%

## O=C(NC1CCC1)c1ccc(C#Cc2cccc(F)c2)nc1
CRL-7250
  max response: -2.08%
HaCat
  max response: -7.87%
KB-3-1
  max response: 8.07%
NIH3T3
  max response: -25.1%

## O=C(c1ccc(F)cc1)N1CCCC(c2nc(-c3ccc(F)cc3)no2)C1 (configuration not stated)
CRL-7250
  max response: -19.5%
HaCat
  max response: -5.25%
KB-3-1
  max response: -21.6%
NIH3T3
  max response: -12.8%

## O=C(/C=C/c1ccccc1O)O[C@@H]1O[C@H](CO)[C@@H](O)[C@H](O)[C@H]1O
CRL-7250
  max response: 2.59%
HaCat
  max response: -3.03%
KB-3-1
  outcome: inactive
NIH3T3
  outcome: inactive

## C[C@@H]1CC[C@]2(C(=O)O)CC[C@]3(C)C(=CCC4[C@@]5(C)CC[C@H](O)[C@](C)(C(=O)O)C5CC[C@]43C)C2[C@]1(C)O (some centres not stated)
CRL-7250
  max response: -2.08%
HaCat
  max response: 4.55%
KB-3-1
  max response: 0.684%
NIH3T3
  max response: -24.1%

## COc1ccc(C2Oc3c(OC)cc(CCCO)cc3C2COC2OC(CO)C(O)C(O)C2O)cc1OC (configuration not stated)
CRL-7250
  outcome: inactive
HaCat
  max response: 1.52%
KB-3-1
  max response: -12.2%
NIH3T3
  max response: -1.06%

## CC1(CO)CC(O)[C@]2(C(=O)O)CCC34CC3(C=CC3[C@]5(C)C(CC[C@]34C)C(C)(CO)[C@@H](O)[C@H](O)[C@@H]5O)C2C1 (some centres not stated)
CRL-7250
  max response: -11.7%
HaCat
  max response: -0.72%
KB-3-1
  outcome: inactive
NIH3T3
  max response: -3.3%

## Nc1nc2c(nc(Br)n2[C@@H]2O[C@@H]3COP(=O)(O)O[C@H]3[C@H]2O)c(=O)[nH]1
CRL-7250
  max response: -4.64%
HaCat
  max response: -8.41%
KB-3-1
  outcome: inactive
NIH3T3
  outcome: inactive

## CC(=O)[C@H]1CC[C@H]2[C@@H]3CC=C4C[C@@H](OS(=O)(=O)O)CC[C@]4(C)[C@H]3CC[C@]12C
CRL-7250
  outcome: inactive
HaCat
  max response: 1.57%
KB-3-1
  max response: 2.57%
NIH3T3
  max response: -4.15%

## CC(=O)OC1C(=O)C2C3OCC4=C3[C@@](C)(CC[C@@H]4O)CC[C@]2(C)[C@H]1C(C)C (some centres not stated)
CRL-7250
  max response: 0.411%
HaCat
  max response: -13.7%
KB-3-1
  max response: 4.67%
NIH3T3
  max response: 1.97%

## O=C(N[C@H]1CCC[C@H](CO)C1)C1CCN(c2nc3cc(Cl)c(-c4ccc(Cl)cc4)cc3o2)CC1
CRL-7250
  max response: -0.419%
HaCat
  max response: -4.31%
KB-3-1
  max response: -14.3%
NIH3T3
  max response: 0.931%

## O=C1COc2nccc(-c3ccccc3F)c2CN1Cc1cc(C(F)(F)F)cc(C(F)(F)F)c1
CRL-7250
  outcome: inactive
HaCat
  max response: -0.797%
KB-3-1
  max response: -2.61%
NIH3T3
  max response: -11.4%

## Nc1nc2c(cnn2CCCc2ccc(O)cc2)c2nc(-c3ccco3)nn12
CRL-7250
  outcome: inactive
HaCat
  max response: -2.77%
KB-3-1
  max response: 8.63%
NIH3T3
  max response: 3.84%

## CC(C)(CO)c1cc2cc(NC(=O)C3(c4ccc5c(c4)OC(F)(F)O5)CC3)c(F)cc2n1CC(O)CO (configuration not stated)
CRL-7250
  outcome: inactive
HaCat
  max response: -17.2%
KB-3-1
  outcome: inactive
NIH3T3
  max response: -6.55%

## CCCCOC(=O)NS(=O)(=O)c1sc(CC(C)C)cc1-c1ccc(Cn2ccnc2)cc1
CRL-7250
  max response: -0.539%
HaCat
  max response: -26.5%
KB-3-1
  max response: -13.1%
NIH3T3
  outcome: inactive

## C/C(=C\CO[C@@H]1O[C@H](CO[C@H]2OC[C@](O)(CO)[C@H]2O)[C@@H](O)[C@H](O)[C@H]1O)C(C)(C)O
CRL-7250
  max response: -3.13%
HaCat
  max response: -2.99%
KB-3-1
  max response: 2.14%
NIH3T3
  max response: 3.25%

## C/C=C/C=C/C=C/C(=O)O[C@@H]1C=C(CO)C(O)(C(=O)OC)[C@@]2(C)CCCC(C)(C)C12 (some centres not stated)
CRL-7250
  max response: -4.29%
HaCat
  max response: 2.7%
KB-3-1
  max response: -3.74%
NIH3T3
  max response: 4.09%

## N#Cc1ccc(COC[C@H]2O[C@@H](n3c(NCc4ccc(Cl)c(Cl)c4)nc4c(N)ncnc43)[C@H](O)[C@@H]2O)cc1
CRL-7250
  outcome: inactive
HaCat
  max response: -23%
KB-3-1
  max response: 2.86%
NIH3T3
  max response: -0.0303%

## CC(=O)OC[C@]12[C@H](OC(C)=O)[C@H](OC(=O)c3ccccc3)[C@@H]3[C@@H](OC(C)=O)[C@]1(OC3(C)C)[C@H](C)C[C@H](OC(C)=O)[C@@H]2OC(=O)c1ccccc1
CRL-7250
  outcome: inactive
HaCat
  max response: -0.678%
KB-3-1
  max response: 4.67%
NIH3T3
  max response: 3.09%

## CNS(=O)(=O)c1ccccc1Nc1nc(Nc2ccc(N3CCN(C)CC3)cc2OC)ncc1Br
CRL-7250
  Potency: 1.64 µM (active)
HaCat
  Potency: 3.26 µM (active)
KB-3-1
  Potency: 4.61 µM (active)
NIH3T3
  Potency: 1.46 µM (active)

## CC1(C)CCC2(C(=O)OC3OC(COC4OC(CO)C(O)C(O)C4O)C(O)C(O)C3O)CCC3(C)C(=CCC4C5(C)CCC(OC6OCC(O)C(O)C6O)C(C)(C)C5CCC43C)C2C1O (configuration not stated)
CRL-7250
  max response: -0.133%
HaCat
  max response: -3.21%
KB-3-1
  outcome: inactive
NIH3T3
  max response: -18.4%

## CC[C@@H]1C[C@]1(NC(=O)[C@@H]1C[C@@H]2CN1C(=O)[C@H](C(C)(C)C)NC(=O)OCC(C)(C)CCCCc1cccc3c1CN(C3)C(=O)O2)C(=O)NS(=O)(=O)C1CC1
CRL-7250
  max response: -9.24%
HaCat
  max response: -6.71%
KB-3-1
  max response: -19.5%
NIH3T3
  outcome: inactive

## C[C@H](Nc1cc2c(-c3ccc4c(c3)OCO4)noc2cn1)c1ccccc1
CRL-7250
  max response: 3%
HaCat
  max response: -9.56%
KB-3-1
  outcome: inactive
NIH3T3
  max response: -4.93%

## CCC(CC)(NC(=O)C(C)C)C(=O)N[C@@H](CCCN=C(N)N)C(=O)NC1(C(=O)NC(c2ccc(F)cc2)c2ccc(F)cc2)CCCC1
CRL-7250
  max response: 2.72%
HaCat
  max response: -3.8%
KB-3-1
  max response: 7.28%
NIH3T3
  max response: -2.32%

## C=C1CCN([C@H](C)[C@](O)(Cn2cncn2)c2ccc(F)cc2F)CC1
CRL-7250
  max response: -7.35%
HaCat
  max response: -11.9%
KB-3-1
  max response: -0.073%
NIH3T3
  outcome: inactive

## CN(C)CC#CCCC(=O)C(O)(c1ccccc1)C1CCC1 (configuration not stated)
CRL-7250
  max response: 4.04%
HaCat
  max response: 3%
KB-3-1
  max response: 7.92%
NIH3T3
  max response: -1.12%

## C=C[C@](C)(O)CC[C@H]1C(C)=CC(=O)[C@H]2C(C)(C)CCC[C@]12C
CRL-7250
  max response: -9.12%
HaCat
  max response: 1.13%
KB-3-1
  max response: -5.31%
NIH3T3
  max response: 0.554%

## COc1ccc(Sc2ccc(NC(=O)c3ccccc3Cl)cc2C#N)cc1
CRL-7250
  max response: -14.2%
HaCat
  max response: -11.3%
KB-3-1
  max response: -1.86%
NIH3T3
  max response: -6.24%

## CNC(=O)c1ccc2c(c1)CCO[C@H]2CCN1CCN(c2ccc(OC)cc2)CC1
CRL-7250
  max response: 1.26%
HaCat
  max response: -0.835%
KB-3-1
  max response: -8.62%
NIH3T3
  max response: 2.66%

## C[C@@H]1O[C@@H](O[C@H]2[C@H](OC(=O)[C@]34CCC(C)(C)C[C@H]3C3=CCC5[C@@]6(C)C[C@H](O)[C@H](O[C@@H]7O[C@H](C(=O)O)[C@@H](O)[C@H](O)[C@H]7O)[C@@](C)(CO)C6[C@H](O)C[C@@]5(C)[C@]3(C)C[C@H]4O)O[C@@H](CO)[C@@H]2O)[C@H](O)[C@H](O)[C@H]1O[C@@H]1OC[C@@H](O)[C@H](O[C@H]2OC[C@](O)(CO)[C@H]2O)[C@H]1O (some centres not stated)
CRL-7250
  outcome: inactive
HaCat
  max response: -2%
KB-3-1
  max response: -0.0365%
NIH3T3
  max response: -0.318%

Source: PubChem BioAssay (NCATS)
